Assay results as given in PubChem BioAssay.
Where “and” joins values, the source holds several entries; their conditions need not be identical. Equal entries are not always repeated. For some assays here: Results with a measured potency or affinity are listed apart. Calls of active or inactive are those of the source. Unless noted, how the calls were made is not given here.

How the values were obtained:
[1] = hESC survival regulators, cell-based (AID 493140); conditions: human embryonic stem cell survival screen; stronger effect = higher value;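 further: cells exposed to compounds for four days before counting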
[2] = Cy5 fluorescence interference with SSB-bound oligo, artefact control for HCV NS3 helicase inhibitor project, biochemical, NIH Clinical Collection, E. coli SSB (AID 743268)
[3] = test system: Hepatitis C virus NS3 helicase; experiment: HCV NS3 helicase inhibitors, primary screen, biochemical, fluorescence polarization, NIH Clinical Collection (AID 743270); conditions: NS3 helicase binding to Cy5-dT15 DNA, stronger effect = higher value, concentration not given here
[4] = molecular target: Single-stranded DNA-binding protein (Escherichia coli (strain K12)) (UniProt P0AGE0); experiment: E. coli SSB displacement from DNA, counter-screen for HCV NS3 helicase inhibitor project, biochemical, fluorescence polarization, NIH Clinical Collection (AID 743271; in the data active means inhibition above about 28%); conditions: stronger effect = higher value, concentration not given here
[5] = fluorescence interference in NS3h assay format, artefact control for HCV NS3 helicase inhibitor project, biochemical, NIH Clinical Collection (AID 743272); conditions: fluorescence interference counterscreen, stronger effect = lower value;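 further: HCV NS3 helicase with a Cy5 labelled single stranded DNA probe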
[6] = modulation of C. elegans fzo-1 (AID 1259413);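 further: fzo-1 mutant C. elegans worms in liquid wells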; conditions: C. elegans fzo-1 modulator screen, mean read-out; stronger effect = higher value
[7] = molecular target: NAD(+) hydrolase SARM1 (Homo sapiens) (UniProt Q6SZW1); experiment: SARM1 TIR NADase inhibitors, cell lysate, NAD-Glo luminescence (AID 1508614;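 active means compound whose remaining NAD level is above about 45 nM, limit read from the data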); conditions: SAM-TIR HEK293T lysate NADase, at 1 µM, stronger effect = higher value
Chain of NAD(+) hydrolase SARM1 (Homo sapiens) (Q6SZW1 whole entry, looked up): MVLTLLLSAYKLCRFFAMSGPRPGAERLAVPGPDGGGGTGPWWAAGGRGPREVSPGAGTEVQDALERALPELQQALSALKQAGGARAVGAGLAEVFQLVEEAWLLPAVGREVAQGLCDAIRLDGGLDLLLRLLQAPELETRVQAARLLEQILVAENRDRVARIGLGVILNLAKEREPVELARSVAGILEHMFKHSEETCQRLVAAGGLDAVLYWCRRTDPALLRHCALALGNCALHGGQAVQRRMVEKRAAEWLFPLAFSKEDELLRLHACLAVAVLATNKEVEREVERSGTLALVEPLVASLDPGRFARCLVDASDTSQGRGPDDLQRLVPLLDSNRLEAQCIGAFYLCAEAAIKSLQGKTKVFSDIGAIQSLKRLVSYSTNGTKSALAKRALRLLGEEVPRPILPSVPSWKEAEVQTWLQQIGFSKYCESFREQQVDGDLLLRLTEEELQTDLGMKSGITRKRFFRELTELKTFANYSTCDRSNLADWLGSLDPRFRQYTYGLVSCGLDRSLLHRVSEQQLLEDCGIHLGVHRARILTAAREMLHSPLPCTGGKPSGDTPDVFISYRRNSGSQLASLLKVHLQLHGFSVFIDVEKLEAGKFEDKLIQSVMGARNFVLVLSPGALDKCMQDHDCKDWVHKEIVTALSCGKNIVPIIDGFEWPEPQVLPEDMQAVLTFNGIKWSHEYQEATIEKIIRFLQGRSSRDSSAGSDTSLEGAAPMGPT

R275C/beta2Delta = experiment: modulators of BK channel variants, profiling panel, selectivity assay, cell-based, U2OS BacMam, thallium flux, beta subunits (AID 1259406;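 active means thallium flux through the channel raised or lowered by more than 3 SD from vehicle-only wells, actives on both sides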;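 further: initial slope of Thallos dye fluorescence rise after thallium is added; log ratio against the mean of 0.3% DMSO vehicle wells on the same plate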); conditions: at 30 µM
R275C/beta4 = experiment: as above; conditions: at 30 µM
R275C/Slo1WT/beta2 = experiment: as above; conditions: at 30 µM
[8] = molecular target: Mitogen-activated protein kinase 7 (Homo sapiens) (UniProt Q13164); experiment: ERK5 transactivation activators in reporter cells, primary screen, cell-based, HTS (AID 1508626;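 active means luciferase signal above three times the same-plate solvent-only control wells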;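 further: luciferase driven by Gal4-ERK5 fusion binding five Gal4 sites before minimal TATA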); conditions: HeLa Gal4-ERK5 transactivation, 18 h, at 5 µM, stronger effect = higher value
Chain of Mitogen-activated protein kinase 7 (Homo sapiens) (Q13164 whole entry, looked up, the tested form may be a part): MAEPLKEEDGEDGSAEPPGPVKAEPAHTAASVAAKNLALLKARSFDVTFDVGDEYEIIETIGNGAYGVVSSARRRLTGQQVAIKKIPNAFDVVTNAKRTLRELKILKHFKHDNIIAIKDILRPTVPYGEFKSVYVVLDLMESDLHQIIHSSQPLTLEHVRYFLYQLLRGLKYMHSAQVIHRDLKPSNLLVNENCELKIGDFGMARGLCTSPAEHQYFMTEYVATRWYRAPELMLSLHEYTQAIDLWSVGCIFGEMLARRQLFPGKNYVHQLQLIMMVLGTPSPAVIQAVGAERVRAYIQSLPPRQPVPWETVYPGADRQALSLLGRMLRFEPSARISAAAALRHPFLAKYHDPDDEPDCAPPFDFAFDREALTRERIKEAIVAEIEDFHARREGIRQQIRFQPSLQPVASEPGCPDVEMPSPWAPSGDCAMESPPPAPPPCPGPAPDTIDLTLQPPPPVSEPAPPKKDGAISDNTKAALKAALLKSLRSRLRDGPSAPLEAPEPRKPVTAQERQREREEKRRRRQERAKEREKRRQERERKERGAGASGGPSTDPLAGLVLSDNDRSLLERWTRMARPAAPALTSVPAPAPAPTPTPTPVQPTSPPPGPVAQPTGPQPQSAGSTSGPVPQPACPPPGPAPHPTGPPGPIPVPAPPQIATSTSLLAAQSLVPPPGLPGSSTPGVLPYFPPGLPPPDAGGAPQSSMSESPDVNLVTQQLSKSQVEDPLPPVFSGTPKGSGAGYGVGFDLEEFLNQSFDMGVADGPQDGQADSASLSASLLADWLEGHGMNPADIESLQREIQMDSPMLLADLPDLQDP

[9] = viability rescue of complex I mutant cybrids, primary screen, cell-based, galactose medium, ATP luminescence (AID 1645843;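 active means z-score of at least 1.8 in each of two replicates, scored against plate mean and spread of sample wells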;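 further: positive z means more ATP and so rescue of galactose-driven cybrid death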); conditions: complex I mutant cybrid cells, 72 h, stronger effect = higher value
[10] = ICB984 medulloblastoma cell growth inhibition, synergistic combos for chromothripsis tumors, cisplatin or BGB combos (AID 1671451); conditions: ICB984 medulloblastoma cells, drug combinations, stronger effect = higher value;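 further: cells exposed for 96 hours before readout; 0% = vehicle DMSO and 100% = killing by high DMSO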
[11] = polyglutamine-triggered caspase-3 activation inhibitors, cell-based (AID 1583); conditions: polyglutamine-induced caspase-3 activation, cell assay; stronger effect = higher value;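 tested at 10 µM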
[12] = suppressors of polyQ aggregation in yeast, 75Q-TubU reporter (AID 1593); conditions: Yeast 75Q polyglutamine aggregation reporter
[13] = inhibitors of mitochondrial cytochrome c release, biochemical, purified mitochondria (AID 1603); conditions: stronger effect = lower value;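 further: mouse liver mitochondria challenged with calcium chloride; signal normalized to the plate average as 100%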
[14] = inhibitors of polyQ protein aggregation (AID 1604); conditions: polyglutamine-induced protein aggregation inhibition assay; stronger effect = higher value; tested at 2.5 µM
[15] = enhancers of glutamate uptake in motor neurons, MN-1 cell line (AID 1612); conditions: MN-1 motor neuron cells, stronger effect = higher value;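 further: tested at 1 µM final; 0% = mean of DMSO vehicle wells on each plate; positive means more glutamate uptake than control and negative means less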
[16] = suppressors of polyglutamine aggregation in yeast, 75Q-TubH (AID 1616); conditions: S. cerevisiae 75Q-TubH polyglutamine aggregation suppression; stronger effect = higher value
[17] = rescue of polyQ-huntingtin neuronal dysfunction in worms, whole organism, C. elegans mechanosensory neurons, N-terminal huntingtin (AID 1599); conditions: touch response, stronger effect = higher value
[18] = measured here: 5 uM single agent, at 5 µM

## CCOC(=O)C1=C(C)NC(C)=C(C(=O)OC)C1c1cccc([N+](=O)[O-])c1 (stereo unspecified)
[1]
  survival: 5.33 (inactive)
[2]
  fluorescence ratio: 1 (inactive)
[3]
  inhibition: 4.36% (inactive)
[4]
  inhibition: 8.37% (inactive)
[5]
  fluorescence ratio: 1.03 (inactive)
[6]
  mean signal: 230 (inactive)
[7]
  remaining NAD: 10 nM (inactive)
R275C/beta2Delta
  log fold change Tl+ flux: -0.0485 (inactive)
R275C/beta4
  log fold change Tl+ flux: -0.023 (inactive)
R275C/Slo1WT/beta2
  log fold change Tl+ flux: 0.016 (inactive)

## COc1c(N2CCNC(C)C2)c(F)cc2c(=O)c(C(=O)O)cn(C3CC3)c12 (stereo unspecified)
[2]
  fluorescence ratio: 1.05 (inactive)
[3]
  inhibition: -8.64% (inactive)
[4]
  inhibition: -6.58% (inactive)
[5]
  fluorescence ratio: 1.01 (inactive)
[6]
  mean signal: 254 (inactive)
[7]
  remaining NAD: 10 nM (inactive)
[8]
  luciferase signal: 72 AU (inactive)
[9]
  z-score: 0.695 (inactive) and -0.01 (inactive)
[10]; BGB IC20 combo, at 0.005 µM
  inhibition: 6.38% and 0.318%
[10]; BGB IC40 combo, at 0.005 µM
  inhibition: -11.2% and -13.7%
[10]; BGB IC40 combo, at 0.05 µM
  inhibition: -11.7% and 20.2%
[10]; at 0.5 µM
  inhibition: -18.4% (inactive) and -24.4% (inactive)
[10]; cisplatin combo, at 0.05 µM
  inhibition: -15.7% and 18%
[10]; cisplatin combo, at 0.5 µM
  inhibition: -12.4% and -7.73%
[10]; cisplatin combo, at 5 µM
  inhibition: -26.5% and -51.5%
[10]; [18]
  inhibition: -2.69% and -3.52%
R275C/beta2Delta
  log fold change Tl+ flux: 0.00178 (inactive)
R275C/beta4
  log fold change Tl+ flux: -0.00176 (inactive)
R275C/Slo1WT/beta2
  log fold change Tl+ flux: 0.05 (inactive)

## Oc1c(Cl)cc(Cl)c2cccnc12
[11]
  inhibition: 31.4%
[12]
  score: -0.52
[13]
  cytochrome c release ratio: 0.8
[14]
  inhibition of aggregation: -25.9%
[15]
  glutamate uptake change: -23%
[16]
  aggregation suppression score: -0.164
[2]
  fluorescence ratio: 1.02 (inactive)
[3]
  inhibition: 2.27% (inactive)
[4]
  inhibition: -0.48% (inactive)
[5]
  fluorescence ratio: 0.95 (inactive)
[6]
  mean signal: 244 (inactive)
[7]
  remaining NAD: 10 nM (inactive)
[8]
  luciferase signal: 48 AU (inactive)
[9]
  z-score: -1.51 (inactive)
R275C/beta2Delta
  log fold change Tl+ flux: 0.0748 (inactive)
R275C/beta4
  log fold change Tl+ flux: 0.422 (active)
R275C/Slo1WT/beta2
  log fold change Tl+ flux: 0.19 (active)

## S=c1nc[nH]c2nc[nH]c12
[11]
  inhibition: 26.7%
[12]
  score: 1.45
[17]
  rescue above control: -8.7
[13]
  cytochrome c release ratio: 0.93
[14]
  inhibition of aggregation: 66.2%
[15]
  glutamate uptake change: 12.1%
[16]
  aggregation suppression score: 1.29
[2]
  fluorescence ratio: 1.03 (inactive)
[3]
  inhibition: -1.36% (inactive)
[4]
  inhibition: 0.29% (inactive)
[5]
  fluorescence ratio: 0.99 (inactive)
[6]
  mean signal: 247 (inactive)
[7]
  remaining NAD: 10 nM (inactive)
[8]
  luciferase signal: 2730 AU (active)
[9]
  z-score: 2.91 (active)
[10]; BGB IC20 combo, at 0.005 µM
  inhibition: -10.3% and -30.1% and -29.5%
[10]; BGB IC40 combo, at 0.005 µM
  inhibition: -20.2% and -36.3% and -18.2%
[10]; BGB IC40 combo, at 0.05 µM
  inhibition: -14.4% and -4.47% and -23%
[10]; at 0.5 µM
  inhibition: -13.7% (inactive) and -13.9% (inactive) and -17.8% (inactive)
[10]; cisplatin combo, at 0.05 µM
  inhibition: -14.4% and -8.61% and -23%
[10]; cisplatin combo, at 0.5 µM
  inhibition: -25.2% and -17.5% and -28.1%
[10]; cisplatin combo, at 5 µM
  inhibition: -3.58% and -36.1% and -37.1%
[10]; [18]
  inhibition: -34.5% and -9.53% and -28.9%
R275C/beta2Delta
  log fold change Tl+ flux: -0.0376 (inactive)
R275C/beta4
  log fold change Tl+ flux: -0.0907 (inactive)
R275C/Slo1WT/beta2
  log fold change Tl+ flux: 0.0711 (inactive)

## CC(C)Cc1ccc(C(C)C(=O)O)cc1 (stereo unspecified)
[11]
  inhibition: -4.83%
[12]
  score: 0.01
[17]
  rescue above control: 11.4
[13]
  cytochrome c release ratio: 0.94
[14]
  inhibition of aggregation: 47.1%
[15]
  glutamate uptake change: 16.3%
[16]
  aggregation suppression score: -0.00282
[6]
  mean signal: 242 (inactive)
[7]
  remaining NAD: 10 nM (inactive)
[8]
  luciferase signal: 24 AU (inactive)
[9]
  z-score: 0.975 (inactive) and -0.01 (inactive) and 0.46 (inactive)
R275C/beta2Delta
  log fold change Tl+ flux: -0.00841 (inactive)
R275C/beta4
  log fold change Tl+ flux: -0.0471 (inactive)
R275C/Slo1WT/beta2
  log fold change Tl+ flux: 0.0328 (inactive)
